# Where “and” joins values, the source holds several entries; their conditions need not be identical. Identical values can stand only once. About 2,000 (36%) of roughly 5,500 compounds were called active. Not shown: some 18% with an inconclusive outcome. Cut-off read from the data, not from the text of the source: active = normalized growth mostly below about 0.91 (no sharp cut-off); inconclusive = no clear call, values can overlap the other calls; inactive = mostly above about 0.92. This is one part of the list.
# Test: chemical genetic growth profiling, strain panel (AID 1159580);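 note: tested at 20 µM; growth read once vehicle control cultures reached saturation at 30 °C; 1 = growth at the plate median or of vehicle wells; lower values mean less growth of the strain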
# Settings: S. cerevisiae deletion strains, growth OD
compound,measurement,setting,value
CCN(CC)CCOc1ccc(/C(=C(\Cl)c2ccccc2)c2ccccc2)cc1,normalized growth,"locus YAL013W, strain DEP1, stronger effect = lower value",0.0553 (active)
same,normalized growth,"locus YAL021C, strain ccr4, stronger effect = lower value",0.064 (active)
same,normalized growth,"locus YAL026C, strain drs2, stronger effect = lower value",0.0617 (active)
same,normalized growth,"locus YAL030W, strain snc1, stronger effect = lower value",0.076 (active)
same,normalized growth,"locus YBL061C, strain skt5, stronger effect = lower value",0.0714 (active)
same,normalized growth,"locus YBR009C, strain hhf1, stronger effect = lower value",0.0875 (active)
same,normalized growth,"locus YBR021W, strain FUR4, stronger effect = lower value",0.089 (active)
same,normalized growth,"locus YBR023C, strain chs3, stronger effect = lower value",0.0792 (active)
same,normalized growth,"locus YBR171W, strain sec66, stronger effect = lower value",0.17 (active)
same,normalized growth,"locus YBR229C, strain ROT2, stronger effect = lower value",0.0488 (active)
same,normalized growth,"locus YBR231C, strain swc5, stronger effect = lower value",0.0847 (active)
same,normalized growth,"locus YBR279W, strain paf1, stronger effect = lower value",0.265 (active)
same,normalized growth,"locus YCL011C, strain gbp2, stronger effect = lower value",0.0699 (active)
same,normalized growth,"locus YCL016C, strain dcc1, stronger effect = lower value",0.203 (active)
same,normalized growth,"locus YCL029C, strain bik1, stronger effect = lower value",0.0627 (active)
same,normalized growth,"locus YCL069W, strain vba3, stronger effect = lower value",0.11 (active)
same,normalized growth,"locus YCR088W, strain abp1, stronger effect = lower value",0.107 (active)
same,normalized growth,"locus YDL005C, strain med2, stronger effect = lower value",0.11 (active)
same,normalized growth,"locus YDL035C, strain GPR1, stronger effect = lower value",0.0517 (active)
same,normalized growth,"locus YDL040C, strain nat1, stronger effect = lower value",0.479 (active)
same,normalized growth,"locus YDL074C, strain BRE1, stronger effect = lower value",0.0809 (active)
same,normalized growth,"locus YDL101C, strain DUN1, stronger effect = lower value",0.0611 (active)
same,normalized growth,"locus YDL185W, strain tfp1, stronger effect = lower value",0.124 (active)
same,normalized growth,"locus YDL192W, strain arf1, stronger effect = lower value",0.0614 (active)
same,normalized growth,"locus YDR001C, strain nth1, stronger effect = lower value",0.216 (active)
same,normalized growth,"locus YDR069C, strain doa4, stronger effect = lower value",0.0706 (active)
same,normalized growth,"locus YDR101C, strain arx1, stronger effect = lower value",0.0624 (active)
same,normalized growth,"locus YDR137W, strain rgp1, stronger effect = lower value",1.41 [resistant] (active)
same,normalized growth,"locus YDR159W, strain sac3, stronger effect = lower value",0.105 (active)
same,normalized growth,"locus YDR162C, strain NBP2, stronger effect = lower value",0.0484 (active)
same,normalized growth,"locus YDR195W, strain ref2",0.235 (active)
same,normalized growth,"locus YDR297W, strain sur2, stronger effect = lower value",0.0942 (active)
same,normalized growth,"locus YDR318W, strain mcm21, stronger effect = lower value",0.0641 (active)
same,normalized growth,"locus YDR334W, strain swr1, stronger effect = lower value",0.0931 (active)
same,normalized growth,"locus YDR335W, strain msn5, stronger effect = lower value",0.093 (active)
same,normalized growth,"locus YDR388W, stronger effect = lower value",0.055 (active)
same,normalized growth,"locus YDR392W, strain spt3, stronger effect = lower value",0.0803 (active)
same,normalized growth,"locus YDR502C, strain sam2, stronger effect = lower value",0.0655 (active)
same,normalized growth,"locus YEL003W, strain gim4, stronger effect = lower value",0.133 (active)
same,normalized growth,"locus YEL037C, strain rad23, stronger effect = lower value",0.099 (active)
same,normalized growth,"locus YEL061C, strain CIN8 (second series), stronger effect = lower value",0.3 (active)
same,normalized growth,"locus YEL061C, strain CIN8, stronger effect = lower value",0.0516 (active)
same,normalized growth,"locus YER015W, strain faa2, stronger effect = lower value",0.143 (active)
same,normalized growth,"locus YER016W, strain bim1, stronger effect = lower value",0.218 (active)
same,normalized growth,"locus YER110C, stronger effect = lower value",0.0804 (active)
same,normalized growth,"locus YER111C, strain swi4, stronger effect = lower value",0.529 (active)
same,normalized growth,"locus YER155C, strain BEM2 (second series), stronger effect = lower value",0.851 (active)
same,normalized growth,"locus YER155C, strain BEM2, stronger effect = lower value",0.0653 (active)
same,normalized growth,"locus YER167W, strain BCK2, stronger effect = lower value",0.0512 (active)
same,normalized growth,"locus YFR010W, strain ubp6, stronger effect = lower value",0.0804 (active)
same,normalized growth,"locus YGL078C, strain dbp3, stronger effect = lower value",0.919 (active)
same,normalized growth,"locus YGL086W, strain mad1, stronger effect = lower value",0.0596 (active)
same,normalized growth,"locus YGL167C, strain pmr1, stronger effect = lower value",0.244 (active)
same,normalized growth,"locus YGL173C, strain kem1, stronger effect = lower value",0.497 (active)
same,normalized growth,"locus YGL227W, strain vid30, stronger effect = lower value",0.144 (active)
same,normalized growth,"locus YGL240W, strain doc1, stronger effect = lower value",0.228 (active)
same,normalized growth,"locus YGL248W, strain PDE1, stronger effect = lower value",0.0492 (active)
same,normalized growth,"locus YGL253W, strain hxk2, stronger effect = lower value",0.0662 (active)
same,normalized growth,"locus YGR135W, strain pre9, stronger effect = lower value",0.069 (active)
same,normalized growth,"locus YGR252W, strain gcn5, stronger effect = lower value",0.178 (active)
same,normalized growth,"locus YHR013C, strain ard1, stronger effect = lower value",0.134 (active)
same,normalized growth,"locus YHR027C, strain rpn1, stronger effect = lower value",0.109 (active)
same,normalized growth,"locus YHR030C, strain SLT2, stronger effect = lower value",0.0542 (active) and 0.924 (inactive)
same,normalized growth,"locus YHR079C, strain IRE1 (second series), stronger effect = lower value",0.0584 (active)
same,normalized growth,"locus YHR079C, strain IRE1, stronger effect = lower value",0.945 (inactive)
same,normalized growth,"locus YHR094C, strain hxt1, stronger effect = lower value",0.0617 (active)
same,normalized growth,"locus YHR129C, strain ARP1, stronger effect = lower value",0.0567 (active)
same,normalized growth,"locus YHR142W, strain chs7, stronger effect = lower value",0.08 (active)
same,normalized growth,"locus YHR200W, strain rpn10, stronger effect = lower value",0.0639 (active)
same,normalized growth,"locus YIL066C, strain RNR3, stronger effect = lower value",0.0508 (active)
same,normalized growth,"locus YIL073C, strain SPO22, stronger effect = lower value",0.106 (active)
same,normalized growth,"locus YIL125W, strain kgd1, stronger effect = lower value",0.983 (inactive)
same,normalized growth,"locus YIR030C, strain dcg1, stronger effect = lower value",0.0601 (active)
same,normalized growth,"locus YJL092W, strain hpr5, stronger effect = lower value",0.193 (active)
same,normalized growth,"locus YJL095W, strain BCK1 (second series), stronger effect = lower value",0.0616 (active)
same,normalized growth,"locus YJL095W, strain BCK1, stronger effect = lower value",0.0616 (active) and 0.946 (inactive)
same,normalized growth,"locus YJL115W, strain asf1, stronger effect = lower value",0.262 (active)
same,normalized growth,"locus YJL129C, strain trk1, stronger effect = lower value",0.158 (active)
same,normalized growth,"locus YJL134W, strain LCB3, stronger effect = lower value",0.0524 (active)
same,normalized growth,"locus YJL154C, strain vps35, stronger effect = lower value",0.095 (active)
same,normalized growth,"locus YJL164C, strain tpk1, stronger effect = lower value",0.0775 (active)
same,normalized growth,"locus YJL166W, strain qcr8, stronger effect = lower value",0.0887 (active)
same,normalized growth,"locus YJL168C, strain set2, stronger effect = lower value",0.0577 (active)
same,normalized growth,"locus YJL187C, strain SWE1 (second series), stronger effect = lower value",0.0519 (active)
same,normalized growth,"locus YJR043C, strain POL32, stronger effect = lower value",0.064 (active)
same,normalized growth,"locus YJR066W, strain TOR1, stronger effect = lower value",0.982 (inactive)

# From PubChem BioAssay AID1159580 (chemical genetic matrix, 2015)
